# Bioassay records deposited in PubChem by National Center for Advancing Translational Sciences (NCATS).
# Most compounds without a hit are left out; they make up all but 19% or so of the library.
# HT1080 IDH1KD tx = HT-1080 IDH1 knockdown cell toxicity (counter line) | AID 686971 | HT-1080 IDH1 knockdown viability, ATP luminescence, 48 h | Potency, µM (highest dose often 46.1 µM), inactives show at the top dose activity, negative = toxicity, usual class: cytotoxic | 2% of 360,000 active;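 note: potency is the fitted concentration of half-maximal effect; 0% = DMSO wells and -100% = cell-free medium wells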
#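 % activity derives from luminescence (CellTiter-Glo), normalised to DMSO and no-cell wells. HT-1080-IDH1KD cells, 750/well, had 48 h compound exposure at 37 °C.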
# HT1080NT lethal = kills 2HG-producing HT-1080-NT fibrosarcoma cells. HT-1080-NT fibrosarcoma viability, CellTiter-Glo ATP luminescence, 48 h. Potency, µM (highest dose often 46.1 µM), inactives show at the top dose activity, negative = less viability, hits mostly cytotoxic. 1.6% of 360,000 active;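 note: NT is the 2HG producing partner of a matched IDH1 knockdown line; potency is the fitted concentration of half-maximal effect; 0% = DMSO-treated cells and -100% = media-only wells without cells; nearly all actives have a fitted effect of over 55% in size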
#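 Compounds were tested in concentration-response format on HT-1080-NT cells for 48 hours at 37 degrees C. Cell viability came from CellTiter-Glo luminescence; curves were classified by r2, response magnitude and activity.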
# IL1B secr inh = inhibitors of inflammasome signaling (IL-1 beta secretion); THP-1 LPS/ATP IL-1B secretion, AlphaLISA, 16 h; active compounds read low; activity change, % at 57.5 µM; 4.7% of 360,000 active; in the data active = activity change below about -50%; inconclusive = mostly about -30% to -49%
#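 Secreted IL-1B measured by AlphaLISA bead assay after 16 h compound exposure of THP-1 cells; compounds (final up to 57.5 uM) added 1 h before LPS (250 ng/mL) and ATP (1.25 mM) stimulation; lower signal means less secretion.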
# DT40 TDP1 CPT = growth inhibition of DT40 Tdp1-/-;hTDP1 cells with camptothecin (screen for TDP1 inhibitors) | Potency, µM (top dose mostly 46.2 µM), inactives show top-dose activity change, negative = growth inhibition, hits mostly inhibitors | 12% of 420,000 active | chicken DT40 Tdp1-/-;hTDP1 cells + 20 nM CPT, ATP luminescence, 48 h | AID 686979; note: potency is the fitted concentration of half-maximal effect; nearly all actives have a fitted effect of over 55% in size
#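 Chicken DT40 Tdp1-/- cells complemented with human TDP1, 400 cells/well, exposed to compounds plus 20 nM camptothecin for at least 48 h at 37 C; viability read as ATP content by CellTiter-Glo luminescence.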
# DT40 TDP1 no CPT = qHTS for Inhibitors of human tyrosyl-DNA phosphodiesterase 1 (TDP1): qHTS in cells in absence of CPT; DT40 Tdp1-/- hTDP1 cells, no CPT, ATP luminescence, 48 h; Potency, µM (highest dose often 46.2 µM), without a hit: at the highest dose activity change, negative = growth inhibition, most hits filed as inhibitors; 15% of 420,000 active; AID 686978, 2013; note: potency is the fitted concentration of half-maximal effect; nearly all actives have a fitted effect of over 55% in size
#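 Chicken DT40 Tdp1-/- cells stably complemented with human TDP1 were seeded at 400 cells/well with DMSO in place of 20 nM camptothecin. After compound pinning, cells grew at least 48 hr at 37 °C; viability read by CellTiter-Glo luminescence.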
# An asterisk follows results filed as active; ? = inconclusive; . = no result shown. Unless noted, calls come from the whole dose curve; as a rule, active = well fitted curve in the direction sought with a large enough effect; inconclusive = small, poorly fitted or top-dose-only effect, or another doubt; inactive = no such curve, though single readings can be large; an effect the other way counts as inactive or inconclusive. Unless noted, % is set by controls: 0 for no effect and ±100 for the full control effect.
SMILES,HT1080 IDH1KD tx,HT1080NT lethal,IL1B secr inh,DT40 TDP1 CPT,DT40 TDP1 no CPT
CSCC[C@H](NC(=O)c1cccs1)C(=O)N1CCC2(CC1)NCCc1[nH]cnc12,7.8%,2.4%,-84.9*,-2.1%,1.6%
CC1(C(=O)NCCc2ccccc2)Cc2c(-c3cccc(C(F)(F)F)c3)ccnc2O1 (centres undefined),?,?,56.2,?,?
CC(C)(C)CN1C(N)=NC[C@@H]1Cc1ccccc1,-6.2%,0.0%,-4.0,-1.8%,-27.1%
COc1cc(C=c2c3ccccc3n3c2cc(-c2ccccc2)[n+]3C)cc(OC)c1OC,?,-15.4%,-26.2,5.17µM*,4.61µM*
Brc1ccc([C@H]2C=C[C@H]3CCCN4CC[C@H]2[C@@H]3[C@]42CO2)cc1,-23.4%,-11.9%,?,18.4µM*,11.6µM*
Cc1ccc(OCC(=O)N/N=C/c2ccccc2)c([N+](=O)[O-])c1,10.5%,5.8%,0.0,8.5%,-17.7%
CCOc1ccc(NC(=O)c2sc(-n3nc(C)c(Cc4ccc(Cl)cc4)c3C)nc2C)cc1,.,.,.,5.3%,-21.4%
Cc1ccc(C2=NNC(=O)C(P(=O)(c3ccccc3)c3ccccc3)C2)cc1 (centres undefined),5.4%,-2.6%,-0.5,-14.9%,?
COC(=O)C1=C(C)NC(=O)NC1c1ccc2c(c1)OCO2 (centres undefined),9.3%,0.8%,-3.8,12.8%,4.2%
NNC(=S)Nc1c(Br)cc(F)cc1Br,0.3%,-7.2%,-7.7,-4.9%,-15.7%
CN1CCCC(OC(=O)c2ccc(Cl)cc2)C1 (centres undefined),-4.9%,-3.5%,-6.5,2.9%,?
CCc1ccc(OCC(=O)OC(C)C(=O)Nc2ccc(Cl)cn2)cc1 (centres undefined),-16.0%,-4.7%,-12.9,-11.8%,24.2%
CCCCn1c(=O)[nH]c(=O)c2c1nc(CN(C)Cc1cccc(OC)c1OC)n2CCC,-10.9%,-17.5%,41.3,?,?
CN1CCC(OC(c2ccccc2)c2ccc(Cl)cc2)C1 (centres undefined),-16.0%,-29.6%,.,?,20.6µM*
O=C(Nc1cccc(F)c1)N1CCN(C/C=C/c2ccccc2)CC1,-5.2%,-11.5%,-3.7,-7.1%,-13.5%
COc1cccc(N2CCN(C(=O)c3cc4c(s3)-c3c(C)cccc3OC4)CC2)c1,.,.,.,?,23.1µM*
O=C1CC2(CCN(C(=O)COc3ccc(Cl)cc3)CC2)Oc2ccccc21,-0.3%,-15.9%,-55.3*,?,18.4µM*
COc1cccc2sc(=NC(=O)c3ccc(S(=O)(=O)N4CCCCC4)cc3)n(C)c12,.,.,.,-28.0%,-8.8%
C=CCc1ccccc1OCC(O)CN(CC)CC (centres undefined),-0.5%,9.5%,-12.0,1.2%,-3.2%
Cc1ccc([N+](=O)[O-])cc1N/C=C/C(=O)c1ccco1,?,?,4.9,?,20.6µM*
C=CCn1c(SCCC)nc2ccccc2c1=O,.,.,.,-7.7%,?
COC(=O)C1C(=O)C2=C(CC1C)NC(C)=C(C(=O)OC1CCCCC1)C2c1ccc(N(C)C)cc1 (centres undefined),-11.0%,-5.6%,-3.3,?,16.4µM*
O=C(Cn1c(=O)oc2cc(S(=O)(=O)N3CCCC3)ccc21)NCc1ccc(Cl)cc1,.,.,.,16.4µM*,20.6µM*
C#CC[N+](C)(C)CCCCCCCCCC,11.6µM*,?,-79.8*,2.06µM*,2.31µM*
COc1ccc(C(=O)c2ccc(C)cc2)c(OC)c1OC,18.4µM*,?,18.1,23.1µM*,18.4µM*
Clc1ccc(C2CC(c3cccs3)n3ncnc3N2)c(Cl)c1 (centres undefined),-1.8%,-4.8%,37.9,?,?
COc1cccc(C(C(=O)NC2CCCCC2)N(C(=O)c2ccco2)c2ccccc2OC)c1 (centres undefined),-14.0%,-8.8%,3.7,?,11.6µM*
